Experimental data from PubChem BioAssay AID1053119 (Broad Institute, 2014).
Potency and affinity values are given separately. Records with an inconclusive call do not appear. Values without a mark were called inactive.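 How the source made its calls: active means signal loss from cell killing with fitted potency at or below twice the top valid dose; inconclusive means flat drop of 30 to 70%, or unreliable curve fit; inactive means opposite direction, flat within 30%, or weaker potency.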

Assay: viability loss in A549 lung cancer cells – cell-based, cherry-picks, 26 µM top dose, cytotoxicity control, dose response (AID 1053119);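 further: 0% = neutral control wells and -100% = 10 µM mitoxantrone wells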
Details: CellTiter-Glo ATP luminescence, 72 h; series mostly up to 26 µM; activity change, negative = cytotoxicity: at the top concentration
In the case of CCOc1ccccc1NC(=O)c1c(NC(=O)CCC(=O)O)sc2c1CCCCC2, the “activity change, negative = cytotoxicity” value is reported as -16.4%.
In the case of CO[C@H]1CN(C)C(=O)c2cc(NC(C)=O)ccc2OC[C@@H](C)N(C(=O)CN2CCOCC2)C[C@H]1C, the “activity change, negative = cytotoxicity” value is reported as -2.74%.
In the case of C[C@H]1CN([C@@H](C)CO)C(=O)c2cc(NC(=O)CCCN(C)C)ccc2O[C@@H]1CN(C)Cc1ccc(-c2ccccc2)cc1, the “activity change, negative = cytotoxicity” value is reported as -0.529%.
In the case of O=S(=O)(c1cccc(F)c1)N1CC[C@@H]2[C@H]1c1cc(-c3cccc(F)c3)ccc1N[C@@H]2CO, the “activity change, negative = cytotoxicity” value is reported as -7.69%.
With CC(C)CNC(=O)c1coc(=O)c(Br)c1 the “activity change, negative = cytotoxicity” value was -7.45%.
In the case of Cc1cccc(NC(=O)c2ccc(C3SCC(=O)N3CCc3ccccc3)cc2)c1 (centres undefined), the “activity change, negative = cytotoxicity” value is reported as -0.187%.
With Cc1ccc(-c2nc3ncccc3o2)cc1NC(=O)c1ccco1 the “activity change, negative = cytotoxicity” value was -0.724%.
In the case of C[C@@H](O)C#Cc1ccc2c(c1)O[C@@H](CN(C)C)[C@@H](C)CN([C@@H](C)CO)S2(=O)=O, the “activity change, negative = cytotoxicity” value is reported as 1.66%.
For C[C@H](O)C#Cc1ccc2c(c1)O[C@@H](CN(C)C)[C@H](C)CN([C@H](C)CO)S2(=O)=O, the “activity change, negative = cytotoxicity” value was 11.8%.
For COc1ccc(CN(C2CCCC2)S(=O)(=O)c2ccc(-n3cnnn3)cc2)cc1OC, the “activity change, negative = cytotoxicity” value was 19%.
With Cc1ccc(NC(=O)COC(=O)c2cc(Cl)ccc2[N+](=O)[O-])c(C)c1 the “activity change, negative = cytotoxicity” value was -3.19%.
With c1ccc2[nH]c(SCc3cn4cccnc4n3)nc2c1 the “activity change, negative = cytotoxicity” value was 9.45%.
For C[C@@H]1CN([C@@H](C)CO)C(=O)c2cc(-c3ccncc3)cnc2O[C@@H]1CN(C)C(=O)Cc1cccnc1, the “activity change, negative = cytotoxicity” value was 3.71%.
For CO[C@H]1CN(C)C(=O)c2cc(NC(=O)Nc3ccc(Cl)c(Cl)c3)ccc2OC[C@H](C)NC[C@H]1C, the “activity change, negative = cytotoxicity” value was -0.135% [at 8 µM].
